Screens deposited in PubChem BioAssay by several laboratories.
Vif imaging: inhibitors of HIV Vif; HEK293T cells, Vif self-association by quenched fluorescence, imaging, 24 h; inhibition, % at 7.49 µM; 340,000 compounds, 0.35% hits; AID 602346; in the data active means inhibition above about 50%, passing the limit was not always enough; inconclusive means no clear call, values can overlap the other calls; inactive means below about 31%
N-glyco inh: blocks N-linked glycosylation in D54 reporter cells; D54 ERlucT glycosylation luciferase reporter, 24 h; percent of 100 nM tunicamycin response; reporter increase, % at 12.5 µM; 360,000 compounds, 0.23% hits;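 active means mean luciferase reporter signal, scaled so untreated is 0 and the glycosylation-blocking control 100, at or above a set limit in every replicate; inconclusive means mean reaches the limit but not every replicate does; inactive means mean below the limit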;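 further: luciferase carries N-glycosylation sites so blocking glycosylation raises the light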
ABCB6 inh MLPCN: inhibitors of human ABC transporter ABCB6 | Q9NP58 | K562-ABCB6 porphyrin accumulation, flow cytometry, 1 h; stronger effect = lower value | fluorescence ratio to DMSO, % at 10 µM | 360,000 compounds, 0.19% hits;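 active means fluorescence ratio to DMSO below 75%, the collection mean minus 3 SD; inconclusive means too few cells collected in the well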;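 further: signal is porphyrin accumulated inside mitochondria; lower ratio means ABCB6 inhibition with less porphyrin fluorescence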
RAD54 inh: inhibitors of human RAD54 branch migration; inhibition, % at 10.4 µM; 360,000 compounds, 0.14% hits; AID 602329; RAD54 Holliday junction branch migration, FAM/BHQ fluorescence;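 active means mean normalized replicate activity at least 40 and at least half of replicates scoring 40 or more; inconclusive means only one of the two criteria met; inactive means mean below 40 and under half of replicates reaching 40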;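 further: inhibitors cause a drop in the FAM fluorescence signal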
Target sequence (Q92698 whole entry, looked up): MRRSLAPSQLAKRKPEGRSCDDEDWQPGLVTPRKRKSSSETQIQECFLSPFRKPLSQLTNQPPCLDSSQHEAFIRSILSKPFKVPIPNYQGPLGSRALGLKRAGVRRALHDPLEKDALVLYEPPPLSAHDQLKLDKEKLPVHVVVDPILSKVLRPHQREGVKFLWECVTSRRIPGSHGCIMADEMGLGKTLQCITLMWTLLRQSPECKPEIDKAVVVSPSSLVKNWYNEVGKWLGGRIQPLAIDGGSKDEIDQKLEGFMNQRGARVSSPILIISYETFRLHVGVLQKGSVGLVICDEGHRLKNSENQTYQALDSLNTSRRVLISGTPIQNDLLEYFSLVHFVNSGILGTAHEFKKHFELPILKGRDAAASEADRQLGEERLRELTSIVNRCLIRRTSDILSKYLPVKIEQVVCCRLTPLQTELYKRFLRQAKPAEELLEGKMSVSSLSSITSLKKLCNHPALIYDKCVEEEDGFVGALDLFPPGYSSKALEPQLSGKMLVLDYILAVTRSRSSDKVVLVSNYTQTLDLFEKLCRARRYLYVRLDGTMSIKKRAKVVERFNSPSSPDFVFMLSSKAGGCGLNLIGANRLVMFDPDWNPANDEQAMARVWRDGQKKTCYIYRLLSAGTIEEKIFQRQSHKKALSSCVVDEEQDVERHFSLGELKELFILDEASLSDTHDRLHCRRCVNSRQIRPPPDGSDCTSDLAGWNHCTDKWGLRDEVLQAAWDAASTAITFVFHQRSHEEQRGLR
Myeloid diff MLP: myeloid differentiation induction; 360,000 compounds, 1% hits; ER-HoxA9 myeloid progenitors, lysozyme-GFP differentiation, flow cytometry; calls only at 10 µM;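 active means normalized GFP-positive differentiation at or above the plate's own cutoff, the solvent-only control mean plus 3 SD; inconclusive means no clear call, values can overlap the other calls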;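 further: cells exposed to compound for four days before flow analysis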
Myeloid diff: myeloid differentiation induction. shares compounds with Myeloid diff MLP. ER-HoxA9 myeloid progenitors, GFP/Mac1 double-positive flow. calls only. 2,300 compounds, 2% hits;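 active means share of green or green-and-red cells above 9 and 9% in run 1 or 4 and 3% in run 2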
GFP autofluor: counter-screen for myeloid differentiation promoters: compound fluorescence | shares compounds with Myeloid diff MLP | ER-HoxA9 myeloid progenitors, no estrogen, GFP autofluorescence flow cytometry; vehicle wells 0%, positive control 100% | fluorescence response, % (no concentration beside the values) | 2,300 compounds, 7.4% hits | AID 651707;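 active means over 5% cells positive for green fluorescent reporter, or over 2% positive for both it and APC stain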
Numbers stand for hits; i = inactive; ? = inconclusive; nt = no result shown; + = active, no number. Sampled rows, rich in hits. Any-hit rate of the full collection: about 1.6%.

SMILES | Vif imaging | N-glyco inh | ABCB6 inh MLPCN | RAD54 inh | Myeloid diff MLP | Myeloid diff | GFP autofluor
CC1=C(CC(=O)c2ccccc2)C(=O)c2ccccc2C1=O | i | i | i | i | + | i | 4.2
COc1cccc(-c2ccc3c(c2)O[C@H](CN(C)C(=O)C2CC2)[C@H](C)CN([C@@H](C)CO)S3(=O)=O)c1 | nt | nt | nt | i | nt | nt | nt
CCN1C2=C(C(=O)CCC2)C(c2ccc(O)c(Br)c2)C2=C1CCCC2=O | i | i | i | i | i | nt | nt
O=C(C1CC1)N1CCc2cc(S(=O)(=O)NCC3COc4ccccc4O3)ccc21 (stereo unspecified) | i | i | i | i | + | i | i
CC(C)N(CC#CCC(O)(c1ccccc1)c1ccccc1)C(C)C | i | i | i | i | i | i | i
CCn1c(C(=O)N2CCCC(C(=O)NCCc3ccc(C)cc3)C2)cc2sccc21 (stereo unspecified) | i | i | i | i | i | i | i
Cc1ccc(Nc2nc3c(s2)CCC3)c(C)c1 | i | i | i | i | i | nt | nt
COc1ccc(-n2nc(C(=O)NCC(=O)N3CCN(c4cccc(Cl)c4)CC3)c3ccccc3c2=O)c(OC)c1 | i | i | i | i | i | i | i
O=C(Nc1c(C(=O)Nc2cccc(F)c2)oc2ccccc12)c1ccc2c(c1)OCO2 | nt | i | i | i | i | nt | nt
Cc1ccc(-c2cnc3c(c2)C(=O)N([C@@H](C)CO)C[C@H](C)[C@H](CN(C)Cc2ccccc2C(=O)O)O3)cc1 | nt | nt | nt | i | nt | nt | nt
Cc1cc(C)n(-c2nnc3n2N=C(c2c[nH]c4ccccc24)CS3)n1 | i | i | i | i | i | i | i
CC1CCN(S(=O)(=O)c2ccc(C(C)C)cc2)CC1 | i | i | i | nt | + | i | 41.2
COc1cccc(-c2sc3ccccc3c2-c2ccc(OCCN3CCCCC3)cc2)c1 | i | i | i | i | i | i | i
O=C(CC1C(=O)NCCN1C(=O)Nc1ccccc1)Nc1cccc(C(F)(F)F)c1 (stereo unspecified) | i | i | i | i | + | i | i
O=C(CN(C(=O)CCC(=O)Nc1nccs1)c1ccc(F)cc1)NCC1CCCO1 (stereo unspecified) | i | i | i | i | i | nt | nt
C#Cc1ccc([C@H]2C=C(C(=O)NCc3nc4ccccc4[nH]3)O[C@@H](OCc3ccc(CO)cc3)C2)cc1 | i | i | i | i | i | i | i
COC(=O)c1ccc2nc(C)cc(Nc3ccccc3C)c2c1 | i | i | i | i | i | nt | nt
CCS(=O)(=O)N1CCC(C(=O)NCc2ccccc2OC)CC1 | i | i | i | i | + | i | i
CC(C)N(C(=O)[C@H]1C[C@H](CC(=O)NCCCN(C)C)C(=O)N2CCc3c([nH]c4cc(-c5ccco5)ccc34)[C@]12C)C(C)C | nt | i | i | i | i | nt | nt
Cn1cc(S(=O)(=O)CC(=O)Nc2ccc3c(c2)OCCO3)c2ccccc21 | i | i | i | i | i | nt | nt
Cc1cccc(C(=O)N/N=C/c2ccc(OC3CSC3)cc2)c1 | i | i | i | nt | i | i | i
CCc1c(C)nc2ncnn2c1NC1CCCc2ccccc21 (stereo unspecified) | i | i | i | nt | i | i | i
O=C(Nc1ccc(S(=O)(=O)N2CCCCC2)cc1)c1ccc(=O)[nH]c1 | i | i | i | i | i | nt | nt
O=C(Nc1nc(-c2cccnc2)cs1)c1ccc(S(=O)(=O)N2CCOCC2)cc1 | i | i | i | i | i | i | i
CC(C)c1nc(SCC(=O)N2CCCC2)c2c(=O)n(C)c(=O)n(C)c2n1 | i | i | i | i | + | i | i
SMILES | Vif imaging | N-glyco inh | ABCB6 inh MLPCN | RAD54 inh | Myeloid diff MLP | Myeloid diff | GFP autofluor
Cc1ccccc1S(=O)(=O)c1cc2ccccc2nc1N | i | i | i | i | i | i | i
COc1ccccc1Nc1c2c(nc3ccccc13)CCC2 | i | i | i | i | + | i | i
CC(=O)N(C)C[C@@H]1Oc2cc(-c3ccncc3)ccc2S(=O)(=O)N([C@H](C)CO)C[C@@H]1C | nt | nt | nt | i | nt | nt | nt
CCN(C(=O)COc1cc(=O)n(CC)c2ccccc12)c1cc(Cl)ccc1OC | i | i | i | i | i | i | 17
COc1ccc(Nc2cc(C)nc3ncnn23)c(OC)c1 | i | i | i | i | i | nt | nt
CCOC(=O)c1c(NC(=O)CNCCOC)sc2c1CCCC2 | i | i | i | i | i | i | i
CO/N=C(\CS(=O)(=O)Cc1ccc(OC)cc1)c1ccc(Cl)cc1 | i | i | i | i | i | i | i
Cc1ccc(C(=O)CSC2=C(C#N)C(c3ccco3)C3=C(CCCC3=O)N2)cc1 (stereo unspecified) | ? | i | i | i | ? | nt | nt
CCN1C(=O)/C(=C/c2ccc(N3CCCC3)cc2)NC1=S | 61.3 | i | i | nt | + | i | 93.0
CCC(=O)Nc1ccc2c(c1)OC[C@H](C)N(Cc1cccc(F)c1)C[C@H](C)[C@@H](OC)CN(C)C2=O | nt | nt | nt | i | nt | nt | nt
O=C(C[C@@H]1CC[C@@H]2[C@H](COC[C@H](O)CN2Cc2ccccc2F)O1)N[C@@H]1CCN(Cc2ccccc2)C1 | nt | nt | nt | i | nt | nt | nt
Cn1ccc(C(=O)OCC(=O)c2ccccc2)n1 | i | i | i | i | + | i | i
COC(=O)c1sccc1NC(=O)c1csc(C)c1 | i | i | i | i | + | i | i
COc1ccc(C2SCCN2S(=O)(=O)c2ccc(NC(C)=O)cc2)cc1 (stereo unspecified) | i | i | i | i | + | i | i
COc1ccc(Br)cc1C(=O)Nc1ccc(C(=O)NCC(C)C)cc1 | ? | i | i | i | i | nt | nt
COC(=O)Cc1c(C)c2ccc(OC(=O)c3ccccc3)cc2oc1=O | nt | i | i | i | i | i | i
O=C(CSc1nc2ccccc2n1CC(=O)N1CCCC1)NCc1ccc2c(c1)OCO2 | i | i | i | i | i | i | i
CCC(=O)Nc1ccc2c(c1)C(=O)N(C)C[C@H](OC)[C@H](C)CN(Cc1ccncc1)[C@H](C)CO2 | nt | nt | nt | i | nt | nt | nt
COc1ccccc1C/C(N)=N/OC(=O)COc1cccc2ccccc12 | i | i | i | nt | i | nt | nt
Cc1cccc(-n2c(Cc3ccccc3)nnc2SCC(=O)N2CCOCC2)c1 | i | i | i | i | i | i | i
Cc1ccc(NC(=O)c2ccc(=O)[nH]c2)cc1S(=O)(=O)N1CCCCC1 | i | i | i | nt | i | i | i
Cc1ccc(S(=O)(=O)N2CCCCC2CCNC(=O)C(=O)Nc2ccccc2F)cc1 (stereo unspecified) | i | i | i | i | + | i | i
O=C(Cc1ccccc1)NCCC1=CCCCC1 | i | i | i | nt | i | nt | nt
